Source: PubChem BioAssay AID720518 (National Center for Advancing Translational Sciences (NCATS), 2013)
Inconclusive results are not listed. Values without a mark were called inactive. The source made the active and inactive calls. The call rests on the fitted dose curve.
Potency means the concentration at half of the fitted maximal effect.

Test: qHTS for Inhibitors of Cell Surface uPA Generation: Wild-type Protective Antigen (WT-PrAg) Counterscreen for Cherry-picked Compounds; on activity (protection): 0% is about no effect
Details: cells, WT protective antigen toxicity counterscreen; series mostly up to 115 µM; activity (protection): at the top concentration
With `COc1ccc(C(=O)c2sc(Nc3ccccc3)nc2N)cc1` the “activity (protection)” value was 5.73%.
In the case of `Cc1ccc(C2=NS(=O)(=O)N(C)C(C(=O)NC3CCCC3)=C2)cc1`, the “activity (protection)” value was -0.662%.
In the case of `CCCN1CCN(C(=O)CCCn2c(C)c3cnn(-c4ccccc4)c(=O)c3c2C)CC1`, the “activity (protection)” value was -1.21%.
With `Cc1cc(C)nc(NC(=O)CSc2nccc(C)n2)n1` the “activity (protection)” value was -1.49%.
For `C[C@@H]1O[C@@H](O[C@@H]2C(=O)c3c(O)cc(O)cc3O[C@H]2c2ccc(O)c(O)c2)[C@H](O)[C@H](O)[C@H]1O`, the “activity (protection)” value was -0.724%.
With `O=C(CN1C(=O)CSCC1=O)NCc1ccc(F)cc1` the “activity (protection)” value was 0.538%.
In the case of `COC(=O)c1cc(CNC(=O)c2ccc(N3CCCC3)c([N+](=O)[O-])c2)ccc1OC`, the “activity (protection)” value was -1.8%.
With `CCOC(=O)c1cc(-c2ccccc2C)n(CC2CC(c3ccc(OC)cc3)=NO2)n1` (stereo not given) the “activity (protection)” value was -2.18%.
With `CC1CC(=O)Nc2ccccc2N1C(=O)Cn1cnc2ccc(Br)cc2c1=O` (stereo not given) the “activity (protection)” value was 0.168%.
For `CCN(CC(=O)Nc1c(F)cccc1F)C(=O)c1ccc(-c2ccc(C(C)=O)cc2)o1`, the “activity (protection)” value was -1.23%.
For `O=C(Cc1ccc(Cl)cc1)c1c[nH]c(C(=O)NCCCn2ccnc2)c1`, the “activity (protection)” value was 1.41%.
For `Cc1[nH]c2ccc(C(=O)OC(C)C(=O)NC3CCCCC3C)cc2c1C` (stereo not given), the “activity (protection)” value was -2.39%.
With `O=C(Nc1cccc(-c2nn[nH]n2)c1)c1ccc(Cl)s1` the “activity (protection)” value was -1.91%.
For `CC(C)CNC(=O)COC(=O)CCC(=O)c1cccs1`, the “activity (protection)” value was -0.0024%.
In the case of `COC(=O)/C(C#N)=C/c1c(N2CCN(c3ccccc3)CC2)nc2c(C)cccn2c1=O`, the “activity (protection)” value was -0.794%.
For `O=C(/C=C/c1cccc(Oc2ccccc2)c1)N1CCOCC1`, the “activity (protection)” value was 0.547%.
For `O=C(N/N=C/c1cccs1)c1ccco1`, the “activity (protection)” value was -1.72%.
With `CC(=O)COc1ccc2c(-c3cccc([N+](=O)[O-])c3)cc(=O)oc2c1` the “activity (protection)” value was -2.02%.
In the case of `O=C(O)CC1(CC(=O)NCc2ccc(Cl)cc2)CCCCC1`, the “activity (protection)” value was -0.619%.
With `Cc1ccnc(NS(=O)(=O)c2ccc(NC(=O)C3C4C=CC(C4)C3C(=O)O)cc2)n1` (stereo not given) the “activity (protection)” value was 0.708%.
In the case of `CN(C)c1ccc(S(=O)(=O)N2CCC(Cc3ccccc3)CC2)cn1`, the “activity (protection)” value was -0.825%.
For `O=C1N[C@@H](Cc2c[nH]c3ccccc23)C(=O)N[C@H]1Cc1ccccc1`, the “activity (protection)” value was 1.55%.
In the case of `Cc1cccc(C(=O)Nc2cc(=O)n(C)c(=O)n2C)c1`, the “activity (protection)” value was -1.45%.
With `O=C(CSc1nnnn1-c1cccc(F)c1)Nc1nc2ccccc2s1` the “activity (protection)” value was 0.476%.
In the case of `Cc1cc2c(cc1S(=O)(=O)Nc1ccc(F)cc1)n(C)c(=O)c(=O)n2C`, the “activity (protection)” value was -0.472%.
In the case of `COc1ccc(C2=NOC(CNC(N)=S)C2)cc1` (stereo not given), the “activity (protection)” value was -1.29%.
In the case of `CCCCn1c(SCC(=O)Nc2cc(C(F)(F)F)ccc2Cl)nnc1C(CC)N(C)C` (stereo not given), the Potency was 58.5 µM (active).
In the case of `COc1ccc(CCN=c2c([N+](=O)[O-])nn(-c3cccc(C)c3)n2O)cc1OC`, the “activity (protection)” value was -2.53%.
In the case of `O=C1CCCc2ccccc2N1Cc1ccc(F)cc1`, the “activity (protection)” value was -1.1%.
For `O=C(NCCCN1CCCC1=O)c1cccc(Oc2ccccc2)c1`, the “activity (protection)” value was 0.0118%.
With `O=C1CC(/C=C/c2ccc(Cl)cc2)=Nc2ccccc2N1` the “activity (protection)” value was -1.15%.
With `CC(=O)Nc1c2c(nn1-c1cccc(C)c1)CSC2` the “activity (protection)” value was 0.376%.
In the case of `COc1ccc(N2CCN(C3CCN(S(=O)(=O)c4ccc(F)cc4)CC3)CC2)cc1`, the “activity (protection)” value was -0.637%.
In the case of `CCC(=O)Nc1nc(-c2cc([N+](=O)[O-])cs2)cs1`, the “activity (protection)” value was 0.561%.
With `O=C(c1ccc(NC(=S)NCc2ccc(Cl)cc2)cc1)N1CCCCC1` the “activity (protection)” value was -1.71%.
In the case of `Cc1noc(C)c1COc1ccc(C(=O)O)cc1`, the “activity (protection)” value was -0.888%.
With `CCN(CC)CCNC(=O)/C(=C/c1cn(CC)c2ccccc12)NC(=O)c1cc(OC)c(OC)c(OC)c1` the “activity (protection)” value was 0.845%.
With `Cc1ccc(/C=C/C(=O)O)cc1S(=O)(=O)N1CCc2ccccc21` the “activity (protection)” value was -1.49%.
With `Cc1cnc(CNC(=O)C2CCC(=O)N(CCc3cccc(F)c3)C2)[nH]1` (stereo not given) the “activity (protection)” value was -0.804%.
In the case of `O=C(Cc1n[nH]c(=O)c2ccccc12)Nc1cccc(S(=O)(=O)N2CCCCCC2)c1`, the “activity (protection)” value was -2.16%.
